Reference: PubChem BioAssay
Results filed as inconclusive are left out. Activity calls are given as the source filed them.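 Rule for the calls, unless noted: active = normalized viability below 100% at a tested concentration; inactive = the rest.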

Key:
[1] = viability loss in pontine glioma line – cell-based, SU-DIPG-XVII, MIPE5.0, CellTiter-Glo, qHTS, dose response (AID 1347060; cut-off not given, nearly all actives have AC50 up to about 26 µM;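 for AC50: cells exposed to compound for 48 hours before viability readout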); conditions: CellTiter-Glo ATP luminescence
[2] = viability loss in pontine glioma line – cell-based, JHH-DIPG-1, MIPE4.0, CellTiter-Glo, qHTS, dose response (AID 1347062; cut-off not given, nearly all actives have AC50 up to about 27 µM;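 for AC50: cells exposed to compound for two days before readout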); conditions: JHH-DIPG-1 viability, CellTiter-Glo ATP luminescence
[3] = viability loss in pontine glioma line – cell-based, SU-DIPG-IV, MIPE4.0, CellTiter-Glo, qHTS, dose response (AID 1347063; cut-off not given, nearly all actives have AC50 up to about 30 µM;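 note: compound exposure lasted 48 hours before the viability readout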); conditions: CellTiter-Glo ATP luminescence
[4] = viability loss in pontine glioma line – cell-based, SU-DIPG-XIII, MIPE5.0, CellTiter-Glo, qHTS, dose response (AID 1347064; cut-off not given, nearly all actives have AC50 up to about 23 µM;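 for AC50: cells exposed to compound for 48 hours before the viability read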); conditions: CellTiter-Glo ATP luminescence
[5] = viability loss in pontine glioma line – cell-based, SU-DIPG-XXV, MIPE5.0, CellTiter-Glo, qHTS, dose response (AID 1347065; cut-off not given, nearly all actives have AC50 up to about 26 µM;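 note: cells exposed to compound for 48 hours before ATP readout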); conditions: CellTiter-Glo ATP luminescence
[6] = growth inhibition of DIPG cells – cell-based, MIPE4.0 library, CellTiter-Glo luminescence, qHTS (AID 1347066; cut-off not given, nearly all actives have AC50 up to about 30 µM;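 note: cells exposed to compound for 48 hours before readout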); conditions: SU-DIPG-VI viability, CellTiter-Glo ATP luminescence
[7] = JHH-DIPG-1 glioma cell viability, MIPE5.0 library, CellTiter-Glo luminescence, qHTS (AID 1347067; cut-off not given, nearly all actives have AC50 up to about 26 µM;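 note: cells exposed to compound for 48 hours before readout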); conditions: JHH-DIPG-1 glioma viability, CellTiter-Glo ATP luminescence
[8] = growth inhibition of DIPG cells – cell-based, MIPE5.0 library, qHTS (AID 1347068; cut-off not given, nearly all actives have IC50 up to about 30 µM;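 for IC50: cells exposed to compound for 48 hours before viability readout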); conditions: SU-DIPG-XXV viability
[9] = viability loss with induced miR-34 in A549 – imaging, A549 dox-inducible miR-34, nuclei and caspase counts, primary screen (AID 1347080;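 active = compounds whose cell count with miR-34 switched on is under 0.7 times the count with it off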); conditions: A549 miR-34 inducible, Hoechst nuclei count, 48 h
[10] = MELAS cybrid and Rieske KO viability enhancers – cell-based, MELAS cybrids, Rieske KO mouse fibroblasts, CellTiter-Glo, primary screen (AID 1508586;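 active = mean z-score across replicates of 1.96 or higher in either the MELAS or the Rieske mutant cell line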;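 note: z relative to plate mean and SD of compound and empty wells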); conditions: low glucose
[11] = compounds altering HSF1 focus formation in cells – imaging, Selleck Cancer Library (AID 1347162; in the data active = plate-normalised HSF1 focus index below about 0.46); conditions: human cells, HSF1 nuclear foci imaging, at 10 µM; SSMD: measured here: HSF1 foci SSMD mean; cell count: measured here: cell number; plate-normalised HSF1 focus index: stronger effect = lower value
[12] = drug combination growth inhibition, ovarian cancer – cell-based, oncology-focused library, rucaparib conditional, profiling panel (AID 1508598); conditions: patient-derived ovarian cancer cells, CellTiter-Glo viability, 144 h, stronger effect = lower value
[13] = stronger effect = lower value, cell number ratio, induced over uninduced
[14] = measured here: relative caspase fold change +Dox/-Dox
[15] = measured here: total cells with miR-34 induction, stronger effect = lower value
[16] = measured here: total cells without miR-34 induction
[17] = MELAS cybrid survival, CellTiter-Glo 48 h, stronger effect = higher value
[18] = Rieske KO mouse fibroblast survival, CellTiter-Glo 72 h

CCc1cnn2c(NCc3ccc[n+]([O-])c3)cc(N3CCCC[C@H]3CCO)nc12
active: AC50 [1] 37.2 nM | AC50 [2] 23.5 nM | AC50 [3] 18.7 nM | AC50 [4] 37.2 nM | AC50 [5] 29.5 nM | AC50 [7] 41.7 nM
inactive: outcome [6]

COC(=O)Nc1ccc(-c2nc(N3CCOCC3)c3cnn(C4CCN(Cc5cccnc5)CC4)c3n2)cc1
active: AC50 [1] 5250 nM | AC50 [2] 6620 nM | AC50 [3] 235 nM | AC50 [4] 6610 nM | AC50 [5] 1480 nM | AC50 [6] 14800 nM | AC50 [7] 6610 nM | IC50 [8] 13200 nM

O=C1CCCC(=O)C1C(=O)c1ccc(C(F)(F)F)cc1[N+](=O)[O-]
inactive: outcome [1] | outcome [2] | outcome [3] | outcome [4] | outcome [5] | outcome [6] | outcome [7] | outcome [8]

Cc1ccc(NC(=O)C2(c3ccc4c(c3)OC(F)(F)O4)CC2)nc1-c1cccc(C(=O)O)c1
-0.226: z-score [10, 18]
inactive: outcome [1] | outcome [4] | outcome [5] | outcome [7] | outcome [8] | fold change [9, 13] 0.92 | z-score [10, 17] -0.25
8860: cell count [9, 16]
0.757: fold change [9, 14]
8150: cell count [9, 15]
active: AC50 [2] 83.3 nM | AC50 [3] 118 nM | AC50 [6] 1180 nM

NC1=N[C@H]2[C@H](CS[C@H]2CCCCC(=O)O)N1
inactive: outcome [1] | outcome [2] | outcome [3] | outcome [4] | outcome [5] | outcome [6] | outcome [7]

NS(=O)(=O)c1cccc2c1C(=O)c1cccc(O)c1C2=O
active: AC50 [1] 2350 nM | AC50 [2] 1180 nM | AC50 [3] 332 nM | AC50 [4] 1180 nM | AC50 [5] 1860 nM | AC50 [6] 526 nM | AC50 [7] 2090 nM | IC50 [8] 9340 nM

C=CC(=O)Nc1ccc2ncnc(Nc3ccc(OCc4cccc(F)c4)c(Cl)c3)c2c1
4290: cell count [9, 15]
0.764: z-score [10, 18]
active: AC50 [1] 5250 nM | AC50 [2] 23500 nM | AC50 [3] 1320 nM | AC50 [4] 11800 nM | AC50 [5] 6610 nM | AC50 [6] 4690 nM | AC50 [7] 8330 nM | IC50 [8] 14800 nM
2.08: fold change [9, 14]
5610: cell count [9, 16]
inactive: fold change [9, 13] 0.764 | z-score [10, 17] -0.263

CC1(COc2ccc3c(c2)ncn3-c2ccc3cccc(N4CCC(N)CC4)c3n2)COC1
inactive: fold change [9, 13] 0.944 | plate-normalised HSF1 focus index [11] 0.92 | z-score [10, 17] 0.899 | viability ([12]; at 0.000305 µM, OCI-C5x cells, with rucaparib 10 µM, 100% = cells with rucaparib alone) 110% | viability ([12]; at 0.000305 µM, OCI-C5x cells, without rucaparib) 122% | viability ([12]; at 0.000305 µM, OCI-P5x cells, with rucaparib 20 µM, 100% = cells with rucaparib alone) 122% | viability ([12]; at 0.000305 µM, OCI-P5x cells, without rucaparib) 113% | viability ([12]; at 0.00122 µM, OCI-C5x cells, with rucaparib 10 µM, 100% = cells with rucaparib alone) 115% | viability ([12]; at 0.00122 µM, OCI-C5x cells, without rucaparib) 125% | viability ([12]; at 0.00122 µM, OCI-P5x cells, with rucaparib 20 µM, 100% = cells with rucaparib alone) 119% | viability ([12]; at 0.00122 µM, OCI-P5x cells, without rucaparib) 120% | viability ([12]; at 0.00488 µM, OCI-C5x cells, with rucaparib 10 µM, 100% = cells with rucaparib alone) 111% | viability ([12]; at 0.00488 µM, OCI-C5x cells, without rucaparib) 121% | viability ([12]; at 0.00488 µM, OCI-P5x cells, with rucaparib 20 µM, 100% = cells with rucaparib alone) 120% | viability ([12]; at 0.00488 µM, OCI-P5x cells, without rucaparib) 117% | viability ([12]; at 0.0195 µM, OCI-C5x cells, with rucaparib 10 µM, 100% = cells with rucaparib alone) 115% | viability ([12]; at 0.0195 µM, OCI-C5x cells, without rucaparib) 127% | viability ([12]; at 0.0195 µM, OCI-P5x cells, with rucaparib 20 µM, 100% = cells with rucaparib alone) 119% | viability ([12]; at 0.0195 µM, OCI-P5x cells, without rucaparib) 127% | viability ([12]; at 0.0781 µM, OCI-C5x cells, with rucaparib 10 µM, 100% = cells with rucaparib alone) 119% | viability ([12]; at 0.0781 µM, OCI-C5x cells, without rucaparib) 130% | viability ([12]; at 0.0781 µM, OCI-P5x cells, with rucaparib 20 µM, 100% = cells with rucaparib alone) 131% | viability ([12]; at 0.0781 µM, OCI-P5x cells, without rucaparib) 120% | viability ([12]; at 0.313 µM, OCI-C5x cells, with rucaparib 10 µM, 100% = cells with rucaparib alone) 116% | viability ([12]; at 0.313 µM, OCI-C5x cells, without rucaparib) 137% | viability ([12]; at 0.313 µM, OCI-P5x cells, with rucaparib 20 µM, 100% = cells with rucaparib alone) 129% | viability ([12]; at 0.313 µM, OCI-P5x cells, without rucaparib) 123% | viability ([12]; at 1.25 µM, OCI-C5x cells, with rucaparib 10 µM, 100% = cells with rucaparib alone) 102% | viability ([12]; at 1.25 µM, OCI-C5x cells, without rucaparib) 131% | viability ([12]; at 1.25 µM, OCI-P5x cells, with rucaparib 20 µM, 100% = cells with rucaparib alone) 142% | viability ([12]; at 1.25 µM, OCI-P5x cells, without rucaparib) 119%
1400: cell count [9, 16]
1330: cell count [9, 15]
-3.35: z-score [10, 18]
1.21: fold change [9, 14]
-2.3: SSMD [11]
active: AC50 [1] 9340 nM | AC50 [2] 332 nM | AC50 [3] 1180 nM | AC50 [4] 10500 nM | AC50 [5] 8330 nM | AC50 [6] 23500 nM | AC50 [7] 13200 nM | IC50 [8] 26300 nM | viability ([12]; at 5 µM, OCI-C5x cells, with rucaparib 10 µM, 100% = cells with rucaparib alone) 77.3% | viability ([12]; at 5 µM, OCI-C5x cells, without rucaparib) 77.6% | viability ([12]; at 5 µM, OCI-P5x cells, with rucaparib 20 µM, 100% = cells with rucaparib alone) 4.5% | viability ([12]; at 5 µM, OCI-P5x cells, without rucaparib) 81.8%
7140: cell count [11]
